# Source: the supplement of paper PMC6805474
# Unmarked numbers belong to inactive results.
# Assays:
# [1] = test system: Schistosoma mansoni schistosomula (NMRI); test: phenotypic severity score (0-4); higher = more antischistosomal effect, active = 2 or more; details: 10 µM
# [2] = test system: Schistosoma mansoni schistosomula (Liberian); test: drug effect (1 - score/DMSO control score) (fraction); higher = more antischistosomal effect, active = 0.5 or more; extreme values may be limits of the assay; details: 10 µM
# Method in brief: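 Liberian-strain Schistosoma mansoni schistosomula, mechanically transformed from cercariae and pre-incubated at least 12 h, were exposed in duplicate (50 per well, flat-bottom 96-well plates) to 10 µM compound in Medium 199 with 5% FCS at 37 °C, 5% CO2, with 0.1% DMSO control wells. Wells were scored visually (10×) at 24, 48 and 72 h on a quarter-point scale from 3 (normal) to 0 (dead). Drug effect was derived from the mean test-well score relative to the mean DMSO-control score. Negative values were set to zero, and plates were valid only if control wells averaged at least 2.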
# 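Throughout, for phenotypic severity score (0-4): visual microscopic scoring of shape, motility and density changes versus 0.5% DMSO solvent controls, one point per descriptor, degeneracy or death scored 4, mean of duplicate wells.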
Structure (SMILES),phenotypic severity score ([1]; 24 h),phenotypic severity score ([1]; 48 h),phenotypic severity score ([1]; 72 h),drug effect ([2]; 24 h),drug effect ([2]; 48 h),drug effect ([2]; 72 h)
O=C(Nc1nnc(-c2ccc(Cl)s2)o1)c1ccc(Cl)s1,2 (active),4 (active),4 (active),< 0,< 0,< 0
CN(C(=O)c1cc2c(-c3cncnc3)cccc2[nH]1)c1ccccc1,0,0,0,0.189,0.278,0.375
CC1CCCCN1C(=O)NCCc1coc(-c2ccc(F)cc2)n1 (configuration not stated),1,0,0,0.0909,0.25,0.236
CC(C)(C)n1nc(Cc2cccc3ccccc23)c2c(N)ncnc21,0,0,0,0.15,0.222,0.625 (active)
CN(C)c1cc(NC(=O)Nc2ccccc2)c2ccccc2n1,1,0,0,0.182,0.35,0.455
CC(C)(C)c1cc(C(=O)N2CCN(c3nccnc3C#N)CC2)n(Cc2ccccc2)n1,0,0,1,< 0,0.027,0.0303
CCC(=O)Nc1ccccc1C(=O)Nc1ccccn1,1,0,0,0.136,0.3,0.236
COc1ccc(Oc2ccc([C@@H](C)N(C)c3ncc4c(N)nc(N)nc4n3)cc2)cc1,4 (active),4 (active),4 (active),0.526 (active),0.5 (active),0.5 (active)
O=C1N(Cc2cc3ccccc3s2)CC2CN(Cc3ccccc3)CCN12 (configuration not stated),0,0,0,0.182,0.3,0.236
Cc1cccnc1NC(=O)c1cccc(OCc2c(C)noc2C)c1,0,0,0,0.0909,0.15,0.127
O=C(Nc1nc(-c2ccccn2)cs1)c1cncn1-c1ccccc1,0,0,0,0.0909,0.15,0.236
Cc1cc(O)nc(-n2nc(C)cc2C)n1,0,0,0,0.15,0.243,0.576 (active)
NC(=O)c1cc(Br)ccc1OCCOc1ccccc1,1,1,2 (active),< 0,< 0,< 0
CNC(=O)C1Cc2c([nH]c3cc(Cl)ccc23)C2(CCN(CCc3ccccc3)CC2)N1 (configuration not stated),0,0,0,0.1,0.514 (active),0.394
Cc1cc(C)nc(-n2nc(C)cc2Nc2ccccc2)n1,2 (active),1,4 (active),0.0526,0.278,0.25
C[C@H](C(N)=O)N1CCCC[C@@H]1c1ccc(OCc2cccc(F)c2)cc1,0,0,0,0.2,0.444,0.5 (active)
O=C(NCCc1ccccc1)c1cc(-c2cccnc2)cnc1NCC1CC1,0,2 (active),0,0.2,0.514 (active),0.576 (active)
CNC1C(OC2C(OC3C(O)C(O)C(NC(=N)N)C(O)C3NC(=N)N)OC(C)C2(O)C=O)OC(CO)C(O)C1O (configuration not stated),0,0,0,0.182,0.1,0.0727
O=C(NCCc1c[nH]c2ccccc12)c1cc2ccccc2oc1=O,1,0,0,0.182,0.4,0.455
O=C(Nc1ccccc1-c1nc2c(C(=O)O)cccc2o1)c1ccccc1,0,0,0,0.05,0.027,0.0303
CC(C)N=c1cc2n(-c3ccc(Cl)cc3)c3ccccc3nc-2cc1Nc1ccc(Cl)cc1,4 (active),4 (active),4 (active),1 (active),1 (active),1 (active)
O=C1[C@@H](Oc2ccccc2)[C@@H](c2ccc(Cl)cc2)N1CCn1cnc2c(NCc3ccccc3)ncnc21,3 (active),4 (active),4 (active),0.136,0.1,0.158
